Compounds without any hit were thinned out: in the full panel of roughly 83,000, 20% have a hit.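 Interpretation: 100, growth as untreated; towards 0, rising growth inhibition; 0, no net growth; 0 to -100, cell death. Compounds scoring below 10 were considered active.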 Calls of active or inactive are those of the source.
Assays:
Assay in all cases: NCI-60 one-dose screen, 48 h (100 = growth as untreated, 0 = no growth, -100 = all killed)
Conditions in all cases: 10 µM unless noted
DU-145 prostate = system: DU-145 prostate
K-562 leukemia = system: K-562 leukemia
MALME-3M melanoma = system: MALME-3M melanoma
MDA-MB-231 breast = system: MDA-MB-231 breast
RXF 393 renal = system: RXF 393 renal
SF-268 CNS = system: SF-268 CNS
SF-295 CNS = system: SF-295 CNS
SF-539 CNS = system: SF-539 CNS
UACC-257 melanoma = system: UACC-257 melanoma
M14 melanoma = system: M14 melanoma
HCT-15 colon = system: HCT-15 colon
HT29 colon = system: HT29 colon
SNB-75 CNS = system: SNB-75 CNS
SNB-19 CNS = system: SNB-19 CNS
U251 CNS = system: U251 CNS
PC-3 prostate = system: PC-3 prostate
SK-MEL-5 melanoma = system: SK-MEL-5 melanoma
UACC-62 melanoma = system: UACC-62 melanoma
LOX IMVI melanoma = system: LOX IMVI melanoma
SK-MEL-28 melanoma = system: SK-MEL-28 melanoma

Measured: growth

Cc1cc(O)c(C2=NN(c3ccc(S(N)(=O)=O)cc3)C(c3ccccc3O)C2)cc1Cl (stereo not given)
active: DU-145 prostate 1.2% | K-562 leukemia -36.6% | MDA-MB-231 breast 4.16% | RXF 393 renal -10.3% | SF-539 CNS -21.2% | M14 melanoma -68.5% | HT29 colon -18.4% | U251 CNS 2.38% | PC-3 prostate 9.8% | LOX IMVI melanoma -89.6%
inactive: MALME-3M melanoma 21.8% | SF-268 CNS 10.8% | SF-295 CNS 58.5% | UACC-257 melanoma 66.5% | HCT-15 colon 17.5% | SNB-75 CNS 41.5% | SNB-19 CNS 65.4% | SK-MEL-5 melanoma 36.8% | UACC-62 melanoma 21.3% | SK-MEL-28 melanoma 53.9%

Cn1cc(-c2cc3ncnc(Nc4ccc(CC(=O)Nc5cc(C(C)(C)C)nn5C)cc4)c3s2)cn1
active: RXF 393 renal 9.8%
inactive: DU-145 prostate 40.3% | K-562 leukemia 17% | MALME-3M melanoma 56.7% | MDA-MB-231 breast 47.7% | SF-268 CNS 51.8% | SF-295 CNS 58.1% | SF-539 CNS 47.4% | UACC-257 melanoma 83.9% | M14 melanoma 39.2% | HCT-15 colon 54.8% | HT29 colon 50% | SNB-75 CNS 56.3% | SNB-19 CNS 95.7% | U251 CNS 61.2% | PC-3 prostate 43.9% | SK-MEL-5 melanoma 49% | UACC-62 melanoma 33.5% | LOX IMVI melanoma 33.6% | SK-MEL-28 melanoma 77.2%

Cc1cc(C)c(-c2c(N)cc(Br)cc2Br)c(N)c1
inactive: DU-145 prostate 71.2% | K-562 leukemia 13.4% | MALME-3M melanoma 26.9% | MDA-MB-231 breast 56.4% | RXF 393 renal 10.5% | SF-268 CNS 76.1% | SF-295 CNS 36.7% | SF-539 CNS 46.9% | UACC-257 melanoma 66.8% | M14 melanoma 41.4% | HCT-15 colon 46.5% | HT29 colon 48.7% | SNB-75 CNS 22.9% | SNB-19 CNS 63.4% | U251 CNS 37.4% | PC-3 prostate 63.3% | SK-MEL-5 melanoma 29.3% | UACC-62 melanoma 58% | LOX IMVI melanoma 32.8% | SK-MEL-28 melanoma 51.1%

CN1C(=C2C(=O)OC(C)(C)OC2=O)CCC1C(=O)NCc1ccc(Cl)cc1Cl (stereo not given)
inactive: DU-145 prostate 107% | K-562 leukemia 97.5% | MALME-3M melanoma 102% | MDA-MB-231 breast 99.5% | RXF 393 renal 108% | SF-268 CNS 101% | SF-295 CNS 96.4% | SF-539 CNS 96% | UACC-257 melanoma 87% | M14 melanoma 98.2% | HCT-15 colon 101% | HT29 colon 79.5% | SNB-75 CNS 107% | SNB-19 CNS 97.7% | U251 CNS 95.5% | PC-3 prostate 83% | SK-MEL-5 melanoma 91.6% | UACC-62 melanoma 86.9% | LOX IMVI melanoma 93.5% | SK-MEL-28 melanoma 93%

CC[C@H](C)C(=O)O[C@H]1CCC=C2C=C[C@H](C)[C@H](CC[C@@H]3CC=CC(=O)O3)[C@H]21
inactive: DU-145 prostate 88.7% | K-562 leukemia 46.4% | MALME-3M melanoma 92.5% | MDA-MB-231 breast 97.6% | RXF 393 renal 96.6% | SF-268 CNS 99.2% | SF-295 CNS 115% | SF-539 CNS 80.5% | UACC-257 melanoma 77.8% | M14 melanoma 76.4% | HCT-15 colon 85.7% | HT29 colon 67.7% | SNB-75 CNS 68.9% | SNB-19 CNS 83.5% | U251 CNS 88.1% | PC-3 prostate 61.6% | SK-MEL-5 melanoma 77% | UACC-62 melanoma 82.3% | LOX IMVI melanoma 53.3% | SK-MEL-28 melanoma 94.8%

COc1ccc(-n2c(N)c(-c3nc4ccccc4[nH]3)cc(C#N)c2=O)cc1
inactive: DU-145 prostate 87.9% | K-562 leukemia 93.5% | MALME-3M melanoma 92.1% | MDA-MB-231 breast 90.8% | RXF 393 renal 67.2% | SF-268 CNS 95.8% | SF-295 CNS 94.1% | SF-539 CNS 77.2% | UACC-257 melanoma 96.4% | M14 melanoma 109% | HCT-15 colon 89.4% | HT29 colon 90.2% | SNB-75 CNS 60.5% | SNB-19 CNS 78.9% | U251 CNS 103% | PC-3 prostate 85.4% | SK-MEL-5 melanoma 90.9% | UACC-62 melanoma 102% | LOX IMVI melanoma 98.2% | SK-MEL-28 melanoma 100%

Cc1nc2ccccc2c(/C=C/c2ccc(Cl)cc2)c1C(=O)/C=C/c1ccc(C(F)(F)F)cc1
active: DU-145 prostate -83.7% | K-562 leukemia -7.8% | MALME-3M melanoma -74.1% | MDA-MB-231 breast -50.5% | RXF 393 renal -85.9% | SF-268 CNS -53.5% | SF-295 CNS -88.2% | SF-539 CNS -90.5% | UACC-257 melanoma -37% | M14 melanoma -38.6% | HCT-15 colon -31.6% | HT29 colon 3.52% | SNB-75 CNS -79.6% | SNB-19 CNS -80.4% | U251 CNS -84.5% | PC-3 prostate -52.3% | SK-MEL-5 melanoma -94.6% | UACC-62 melanoma -59.3% | LOX IMVI melanoma -89% | SK-MEL-28 melanoma -69.7%

COc1cc(OCc2cccc(-c3ccc(C(O)c4nccs4)cc3)c2C)cc(OC)c1CNCCNC(C)=O (stereo not given)
inactive: DU-145 prostate 111% | K-562 leukemia 77.2% | MALME-3M melanoma 86% | MDA-MB-231 breast 101% | RXF 393 renal 107% | SF-268 CNS 97.5% | SF-295 CNS 103% | SF-539 CNS 101% | UACC-257 melanoma 99% | M14 melanoma 99.6% | HCT-15 colon 97.7% | HT29 colon 92.9% | SNB-75 CNS 85% | SNB-19 CNS 94.9% | U251 CNS 91.1% | PC-3 prostate 90.2% | SK-MEL-5 melanoma 91.8% | UACC-62 melanoma 90% | LOX IMVI melanoma 94.8% | SK-MEL-28 melanoma 94.8%
